A selection: hits, their analogues and other compounds. The true share with any hit is near 6.5%.
HCMV inh = qHTS Assay for inhibitors of the human cytomegalovirus (HCMV) | HFF cells, HCMV-luciferase reporter, 72 h; stronger effect = lower value | activity change, negative = inhibition, % at 57.5 µM | 4.5% of 410,000 active; in the data active = activity change below about -60%; inconclusive = no clear call, values can overlap the other calls; inactive = above about -39%
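After 16 h attachment at 37C, HFF cells received test compound and HCMV-luciferase (1 PFU/cell); reporter luminescence read 72 h later, data normalized against buffer-only and known inhibitor Salinomycin.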
FMDV inh = High Throughput Screening for Foot and Mouth Disease Virus Antivirals; FMDV antiviral cell-based qHTS; Potency, µM (highest dose often 57.9 µM), for the others: at the top dose activity change, negative = inhibition, hits mostly inhibitors; 1.2% of 410,000 active; AID 1159524, 2015; calls by dose curve; tested in HEK293T cells; also: read-out not given here; potency is read from the fitted curve at half-maximal effect; nearly all actives have a fitted effect of over 45% in size
VACV Venus inh = qHTS for Stage-Specific Inhibitors of Vaccinia Orthopoxvirus: Venus Reporter Primary qHTS. Vaccinia virus Venus reporter expression, fluorescence. Potency, µM (doses to about 36.5 µM), for inactives: at the top dose activity change, negative = inhibition, usual class: inhibitors. 0.46% of 330,000 active; calls by dose curve; tested in A549 cells; also: potency is read from the fitted curve at half-maximal effect; nearly all actives have a fitted effect of over 30% in size
MARV entry inh = qHTS for inhibitors of binding or entry into cells for Marburg Virus. Marburg virus pseudotyped entry inhibition, cell reporter. Potency, µM (highest dose often 37.8 µM), inactives show at the top dose activity change, negative = inhibition, usual class: inhibitors. 1.8% of 300,000 active; calls by dose curve; tested in HEK293 cells; also: potency is read from the fitted curve at half-maximal effect
VACV mCherry inh = qHTS for Stage-Specific Inhibitors of Vaccinia Orthopoxvirus: mCherry Reporter Primary qHTS; Potency, µM (highest dose often 36.5 µM), for inactives: top-dose activity change, negative = inhibition, usual class: inhibitors; 0.63% of 310,000 active; Vaccinia virus mCherry reporter infection, fluorescence; calls by dose curve; tested in A549 cells; also: potency is read from the fitted curve at half-maximal effect; nearly all actives have a fitted effect of over 35% in size
LASV entry inh = qHTS for Inhibitors of binding or entry into cells for Lassa Virus; Potency, µM (top dose mostly 37.9 µM), inactives show at the top dose activity change, negative = inhibition, most hits filed as inhibitors; Lassa virus pseudotype entry inhibition, cell reporter; 1.2% of 300,000 active; calls by dose curve; tested in HEK293 cells; also: potency is read from the fitted curve at half-maximal effect; nearly all actives have a fitted effect of over 50% in size
* = called active by the depositor; i = inactive; ? = inconclusive; nt = no result shown; ! = not confirmed by another sample; [ ] = dose if it differs, or a comment. % is scaled to controls: 0 for no effect and ±100 for the full control effect.

SMILES | HCMV inh | FMDV inh | VACV Venus inh | MARV entry inh | VACV mCherry inh | LASV entry inh
CCOC(=O)CNC(=O)CSc1ncnc2c1cnn2-c1ccc(Cl)cc1 | 21 | -8% | 0% | 27%[46.1 µM] | -14% | 7%
COc1ncc2nc(-c3ccc(F)cc3)c(=O)n(-c3ccccc3)c2n1 | nt | -12% | nt | nt | nt | nt
O=C(CN(C1CCCCC1)S(=O)(=O)c1ccc(F)cc1)NCC1CCCO1 (stereo not given) | 0 | -19% | 11µM* | -11%[46.1 µM] | ? | ?
Cc1ccc(Nc2c(-c3ccc(N(C)C)cc3)nc3ccccn23)cc1 | 79 | 23% | -8% | ? | -29% | 10%[46.1 µM]
CCN(Cc1ccccc1)S(=O)(=O)c1ccc(C(=O)N(CCCN(C)C)c2nc3ccc(F)cc3s2)cc1 | -80* | 12% | -24% | ? | i | ?
Cc1ccc(N(CC(=O)Nc2ccccc2C(=O)NCc2ccco2)S(=O)(=O)c2ccccc2)cc1C | 5 | -15% | -15% | ? | -2% | ?
COCCN1C(=O)CC[C@@]23C1=NC(C(=O)OC)=C(C(=O)OC)[C@@H]2N(CC=C(C)C)c1ccccc13 | nt | nt | nt | -14%[14.2 µM] | nt | nt
COc1ccccc1Nc1c2c(nc3ccc(NC(=O)c4ccc(OC)c(OC)c4)cc13)CCCC2 | -99* | ? | -26% | 2.2µM* | -16% | ?
CN(c1ccc(C(=O)Nc2ccc(S(=O)(=O)N3CCCC3)cc2)cc1)S(C)(=O)=O | -98* | ? | -26% | ? | -27% | ?
CCOc1cc(NC(=S)NCCCOC)c(OCC)cc1NC(=O)c1cccs1 | -16 | -2% | -13% | 14% | -19% | -11%
NC(Cc1ccc(C(F)(F)F)cc1)c1csc(Nc2nncc3ccccc23)n1 (stereo not given) | -104* | -24% | ? | nt | ? | nt
Cc1ccc(OCC(O)Cn2c(=N)n(Cc3ccccc3)c3ccccc32)cc1 (stereo not given) | -74* | 0% | 14µM* | ? | 11µM* | ?
CC1CCC(C(C)C)C(OCC(O)CNC(C)(C)C)C1 (stereo not given) | -76* | -11% | -20% | nt | -16% | nt
CC1CN=C(c2ccc(Cl)cc2)c2c3ccccc3nn21 (stereo not given) | 26 | nt | nt | nt | nt | nt
CC1=CCC2C(=O)N(c3ccc(C(=O)Nc4ccccc4Cl)cc3)C(=O)C2C1 (stereo not given) | -102* | 0% | nt | nt | nt | nt
Cc1ccc(C)c(S(=O)(=O)N2CCC(c3nc4c(nnn4Cc4ccc(F)cc4)c(=O)[nH]3)CC2)c1 | -2 | -23% | -22% | -25% | nt | ?
CC(C)Sc1nc2c(cnn2-c2ccccc2)c(=O)[nH]1 | 47 | -7% | -21% | ? | -22% | -6%
COc1ccccc1N1CCN(C(=O)CCc2c(C)nn(-c3ccc(N4CCCC4)nn3)c2C)CC1 | 11 | -26% | -9% | nt | -9% | -3%[46.1 µM]
CN(C)CCCN(C(=O)c1ccc(S(=O)(=O)N(C)C2CCCCC2)cc1)c1nc2ccc(F)cc2s1 | -3 | -20% | -19% | ? | i | ?
COc1ccc(-c2nn(-c3ccccc3)cc2/C=N/O)cc1 | 32 | 14µM* | nt | nt | nt | nt
c1ccc(CCc2nnc3n2CCN(Cc2ccc4ccccc4n2)CC3)cc1 | nt | 28% | -9% | nt | -12% | nt
CCSc1ccccc1C(=O)N1CCN(c2ccccc2F)CC1 | -103* | 4% | nt | -21% | nt | 3%
CCc1ccc(CNC(=O)c2c(C)oc3ncnc(N4CCOCC4)c23)cc1 | -61* | ? | -16% | nt | -11% | 23%[46.1 µM]
Cc1cc(C)c(C(=O)CSC2=NC(N)=C(C#N)C3(CCCCC3)C2C(N)=O)cc1C (stereo not given) | -67* | ? | -14% | ? | -18% | -19%[14.3 µM]
NC(Cc1ccc(F)cc1)c1csc(NC(=O)NC(c2ccccc2)c2ccccc2)n1 (stereo not given) | -103* | ? | ? | nt | ? | nt
SMILES | HCMV inh | FMDV inh | VACV Venus inh | MARV entry inh | VACV mCherry inh | LASV entry inh
CCOC(=O)C1CCCN(C(=O)Cn2ncc3c(C)n(Cc4ccccc4Cl)c(C)c3c2=O)C1 (stereo not given) | 4 | ? | -18% | 0%[46.1 µM] | -9% | 0%[46.1 µM]
O=C(Cn1cccn1)N1CCOc2c(cc(-c3ncc(C(F)(F)F)cc3Cl)cc2OCC2CCCO2)C1 (stereo not given) | nt | -16% | -14% | nt | i | nt
Cc1ccc(CNC(=O)c2sc3nc4n(c(=O)c3c2C)CCCC4)cc1 | 12 | 14% | -7% | nt | 0% | ?
c1ccc(Cc2nnc(-c3ccccc3)o2)cc1 | -96* | -15% | -18% | ? | -6% | -26%
COc1cccc(Cn2c(=O)c(-c3cc(F)cc(F)c3)nc3cnc(N4CCOCC4)nc32)c1 | nt | 0% | nt | nt | nt | nt
CSc1ccc(CCNC(=O)C2CCCN(S(=O)(=O)N(C)c3ccc(F)cc3)C2)cc1 (stereo not given) | ? | 35µM* | -22% | nt | -7% | -18%[46.1 µM]
Cc1ccc(-n2c(Cl)c(Cl)nc(Cl)c2=O)cc1 | nt | 7.1µM* | ? | ? | ? | 7.3µM*
N[C@]1(C(=O)O)CC[C@@H](C(=O)O)C1 (racemic) | nt | -7% | -3% | nt | -8% | nt
COc1ccc(NS(=O)(=O)c2cc(NC(=O)C3CCCO3)ccc2N2CCCC2)cc1 (stereo not given) | -1 | 6% | -3% | 7%[46.1 µM] | i | 27%[46.1 µM]
O=C(N/N=C/c1ccc(Cl)c([N+](=O)[O-])c1)c1cc(-c2ccc3c4c(cccc24)CC3)n[nH]1 | -74* | -26% | 2% | ? | -22% | 6.3µM*
O=C(Nc1ccc2c(c1)CCC2)C1CCN(c2c3c(nc4ncnn24)CCC3)CC1 | -101* | ? | nt | ? | nt | ?
CCOC(=O)Cn1c(=N)n(Cc2ccc(C(C)(C)C)cc2)c2ccccc21 | ? | ? | -2% | nt | -13% | 9%[46.1 µM]
O=C(CCCCC(=O)NN=Cc1ccccc1O)NN=Cc1ccccc1O | 12 | 5% | -13% | ? | 3.2µM* | ?
N#CN=c1snc(-c2ccccc2)n1-c1ccc(Cl)cc1 | nt | nt | 3.5µM* | nt | 5.6µM* | nt
O=C(COc1ccc(S(=O)(=O)Nc2ccccc2)cc1)NCc1ccncc1 | ? | 11% | -16% | ? | -3% | 2.6µM*
Cc1cc(NC(=O)Cc2ccccc2)cc(-c2nc3ccccc3o2)c1O | 5 | -22% | 15% | 1%[46.1 µM] | 0% | 21%[46.1 µM]
COc1cc2nc3occc3c(OC)c2cc1OC | -72* | -8% | -11% | 5% | i | ?
Clc1ccc(CN2CCSCC2)c(Cl)c1 | 1 | -21% | -18% | 10% | i | 6%
Cc1cc(NC(=O)c2cc(-c3ccco3)on2)nn1Cc1ccc(Cl)cc1 | ? | -22% | ? | -11% | -8% | ?
Cc1oc(-c2ccccc2Cl)nc1CS(=O)(=O)CC(=O)NCc1ccc(F)cc1 | -14 | -19% | -9% | -13%[46.1 µM] | -20% | 3%[46.1 µM]

Assay outcomes as filed in PubChem.
